The values below come from PubChem BioAssay (NCI).

Common to all, as to test: NCI-60 one-dose screen, 48 h (100 = growth as untreated, 0 = no growth, -100 = all killed)
Common to all, as to settings: 10 µM unless noted

Experiment [1] has as its system HCT-15 colon.
For experiment [2], the system named is HT29 colon.
For experiment [3], the system named is SNB-75 CNS.
For experiment [4], the system named is SNB-19 CNS.
The test system of experiment [5] is U251 CNS.
Experiment [6] deals with PC-3 prostate.
Experiment [7] concerns SK-MEL-5 melanoma.
The test system of experiment [8] is UACC-62 melanoma.
Experiment [9] relates to LOX IMVI melanoma.
In experiment [10] the test system is SK-MEL-28 melanoma.
For experiment [11], the system named is SK-MEL-2 melanoma.
Experiment [12] concerns EKVX NSCLC.
Experiment [13] has as its system SN12C renal.
Experiment [14] relates to UO-31 renal.
For experiment [15], the system named is TK-10 renal.
For experiment [16], the system named is ACHN renal.
The subject of experiment [17] is CAKI-1 renal.
In experiment [18] the test system is A498 renal.
Experiment [19] concerns CCRF-CEM leukemia.
The test system of experiment [20] is MOLT-4 leukemia.

Compounds without any hit were thinned out: in the full panel of roughly 83,000, 20% have a hit.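 The endpoint reported here, percent growth, reads 100 for growth as untreated, 0 for no net growth and -100 for all cells dead.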 Values without a mark were called inactive. Calls of active or inactive are those of the source. The calls were made as follows: active = growth percent below 10; inactive = the rest.

Take `Cc1ccc(/C=N\NC(=O)c2[nH]c3ccc(F)cc3c2-c2ccccc2)cc1`: the growth in [1] was 24.1%; in experiment [2] it was 2.07% (active); in experiment [3] it was 13.7%; in [4] it was 45.9%; in experiment [5], 12.4%; in experiment [6], 15%. Also, the growth in experiment [7] was -17.1% (active); in experiment [8], 44.9%; in experiment [9] it was 26.5%; in experiment [10], 71.5%; in experiment [11], 23.2%; in experiment [12], 38%. In addition, the growth in [13] was 41.5%; in experiment [14] it was 32.1%; in experiment [15], 72.5%; in [16], 38.5%; in experiment [17], 1.21% (active); in experiment [18], 19%. In addition, the growth was 18.4% in experiment [19] and 28.2% in [20].
With `O=C(CCN1C(=O)/C(=C/c2ccc(O)cc2)SC1=S)Nc1ccc(Cl)cc1`, the growth in experiment [1] was 91.2%; in experiment [2], 108%; in experiment [3] it was 90.4%; in [4] it was 89.7%; in experiment [5] it was 96.5%; in [6], 88.1%. The growth in experiment [7] is 99.2%; in [8], 83.3%; in experiment [9] it was 97.8%; in experiment [10], 99.2%; in experiment [11], 108%; in experiment [12] it was 95.8%. In addition, the growth was 91.7% in experiment [13]; 6.22% (active) in experiment [14]; 108% in [15]; 84% in experiment [16]; 92.5% in experiment [17]; 95% in experiment [18]. The growth in experiment [19] was 46.7%; in [20] it was 84.7%.
In the case of `COc1ccc(-c2cc3c4c(nc5ccccc5c4c2)CC(c2cc(OC)c(OC)c(OC)c2)O3)cc1` (stereo not given), the growth was 45.6% in [1]; 45.2% in experiment [2]; -30% (active) in experiment [3]; 40.1% in experiment [4]; 54.8% in experiment [5]; 52.3% in [6]. Further, the growth in experiment [7] was 62.6%; in [8] it was 52%; in experiment [9], 38.4%; in experiment [10], 44%; in [11], 66.3%; in experiment [12], 65%. Also, the growth in experiment [13] was 32.3%; in experiment [14], -26.3% (active); in experiment [15] it was 7.8% (active); in experiment [16], -46% (active); in [17], 1.26% (active); in experiment [18], 70.4%. The growth is 99.1% in experiment [19] and 102% in [20].
As for `CC(=O)CC(c1cccs1)c1c(-c2ccccc2)[nH]c2ccccc12` (stereo not given), the growth in experiment [1] was 80.7%; in experiment [2], 98.2%; in [3], 40.7%; in experiment [4], 96%; in experiment [5] it was 93.8%; in experiment [6], 77.3%. The growth in [7] is 95.3%; in [8], 77.9%; in [9], 81.7%; in [10], 102%; in experiment [11], 94.6%; in experiment [12], 72.6%. The growth in [13] is 93%; in experiment [14], 71.5%; in experiment [15], 134%; in experiment [16], 89.9%; in [17] it was 39.4%; in [18], 84%. The figures for the growth in experiment [19] and in [20] were 92.6% and 86.9%, respectively.
In the case of `O=C(Nc1ccc(-c2nc(-c3cccc(OCCN4CCOCC4)c3)c(-c3ccnc(Br)c3)[nH]2)cc1)c1ccccc1`, the growth is -7.78% (active) in [1]; 1.79% (active) in experiment [2]; -37.3% (active) in experiment [3]; -0.968% (active) in experiment [4]; 8.84% (active) in experiment [5]; 18.3% in [6]. Also, the growth is -92.7% (active) in experiment [7]; -15.9% (active) in [8]; -58.8% (active) in [9]; -29.5% (active) in experiment [10]; 25.3% in experiment [11]; 32.3% in experiment [12]. Also, the growth in experiment [13] is 45.9%; in experiment [14] it was -51.9% (active); in experiment [15] it was 48.6%; in experiment [16], 28.3%; in experiment [17], -6.68% (active); in experiment [18], -70.5% (active). Further, the growth is 15.1% in experiment [19] and 1.62% (active) in [20].
Consider `O=C1NC(=O)C(c2ccccc2)(c2ccccc2)N1Cc1cn(-c2c3ccccc3nc3ccccc23)nn1`, for which the growth in experiment [1] was 59.9%; in experiment [2], 85.3%; in experiment [3] it was 85.1%; in experiment [4] it was 89.4%; in experiment [5], 91.2%; in experiment [6], 78%. In addition, the growth was 82.2% in experiment [7]; 72.4% in experiment [8]; 78.2% in experiment [9]; 103% in [10]; 97.9% in experiment [11]; 80.4% in [12]. The growth in [13] was 83.6%; in experiment [14], 62.4%; in [15], 74.9%; in experiment [16], 81.5%; in experiment [17], 73.5%; in experiment [18], 77.7%. For the same compound, the growth was 64.6% in experiment [19] and 53.5% in experiment [20].
Regarding `COc1ccc(-c2nc3sc(-c4ccccc4)cn3n2)cc1`, the growth in experiment [1] was 30.4%; in experiment [2], 29.6%; in [3] it was 65.2%; in experiment [4], 65.9%; in experiment [5] it was 78.8%; in experiment [6], 66.5%. For the same compound, the growth was 34.4% in [7]; 57.2% in experiment [8]; 54.4% in experiment [9]; 67.6% in experiment [10]; 59.1% in experiment [11]; 62.7% in experiment [12]. Besides, the growth in experiment [13] was 62.6%; in [14], 61.7%; in experiment [15], 106%; in [16] it was 67.5%; in [17], 60%; in experiment [18] it was 43.7%. For the same compound, the growth is 64.2% in [19] and 50.7% in experiment [20].
Regarding `COc1ccc(C(=O)n2nc(-c3ccccc3)nc2N)cc1OC`, the growth in [1] is 96.8%; in experiment [2], 91.9%; in experiment [3] it was 81.1%; in experiment [4] it was 95.7%; in [5] it was 90.4%; in [6] it was 87.9%. Besides, the growth in [7] was 93.3%; in experiment [8], 86.7%; in experiment [9] it was 91.7%; in [10], 107%; in [11], 103%; in experiment [12] it was 88.2%. Besides, the growth is 90.5% in experiment [13]; 70.5% in [14]; 112% in experiment [15]; 82.4% in experiment [16]; 84.3% in experiment [17]; 83.7% in experiment [18]. In addition, the growth is 86.8% in [19] and 87.8% in [20].
